Compounds with a hit are over-represented: about 3.3% of the library has one in this group of screens.
eIF4E 4G PPI – blocks eIF4E binding to eIF4G. TR-FRET eIF4E-eIF4GI(517-606) binding, 2 h. inhibition, % at 21.7 µM. 220,000 tested, 0.37% active;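 note: 0% = full FRET control wells and 100% = background wells lacking eIF4GI fragment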
Mcl1 Noxa PPI – disrupts binding of human Mcl-1 to Noxa peptide. Q07820. TR-FRET Mcl-1/Noxa peptide binding, 2 h. inhibition, % at 21.7 µM. 220,000 tested, 1.5% active. AID 1022;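 active = compounds that cut the protein-peptide binding signal by more than 50% relative to plate controls in a single-dose test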;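 note: His-tagged Mcl-1 with rhodamine Noxa BH3 peptide and terbium anti-His antibody; 0% = Mcl-1 plus Noxa peptide wells and 100% = peptide-only wells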
Target sequence (Q07820 whole entry, looked up): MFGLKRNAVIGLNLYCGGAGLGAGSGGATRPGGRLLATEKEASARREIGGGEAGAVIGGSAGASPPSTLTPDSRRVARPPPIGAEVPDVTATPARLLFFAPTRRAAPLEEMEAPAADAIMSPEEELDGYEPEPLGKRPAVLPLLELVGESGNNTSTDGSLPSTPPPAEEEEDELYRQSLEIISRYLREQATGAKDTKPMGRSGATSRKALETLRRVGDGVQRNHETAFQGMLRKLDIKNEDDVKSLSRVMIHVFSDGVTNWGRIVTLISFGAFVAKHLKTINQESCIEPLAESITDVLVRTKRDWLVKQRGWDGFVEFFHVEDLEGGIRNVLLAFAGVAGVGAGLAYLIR
p47phox inh – blocks human p47phox regulatory protein of NADPH oxidases | P14598 | p47phox/p22phox peptide binding, fluorescence polarization, 2 h | inhibition, % at 24.7 µM | 220,000 tested, 0.53% active | AID 1274;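 note: 0% = p47phox with labelled peptide and 100% = labelled peptide alone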
Mcl1 Bid PPI – disrupts binding of human Mcl-1 to Bid peptide; inhibition, % at 21.7 µM; Q07820; TR-FRET Mcl-1/Bid-Dy647 peptide binding, 1536-well; 220,000 tested, 0.97% active;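 active = compounds that cut the binding signal by more than half at the single screening dose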;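 note: His-tagged Mcl-1 with europium anti-His antibody binding Bid BH3 peptide; 0% = Mcl-1 plus peptide wells and 100% = peptide-only wells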
Mcl-1 Bim block – human Bim-Mcl-1 interaction inhibition; inhibition, % at 10 µM; 190,000 tested, 0.1% active; Q07820; Bead-based flow cytometry, Bim peptide-Mcl-1 binding; in the data active = inhibition above about 40%;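 note: 0% = no compound tracer wells and 100% = peptide blocker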
14-3-3 Bad PPI – disrupts binding of bovine 14-3-3 zeta to phospho-Bad peptide | AID 781 | inhibition, % at 21.7 µM | TR-FRET 14-3-3zeta/Dy647-pBad peptide displacement, 1 h | 220,000 tested, 0.71% active;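 active = inhibition above about 70%, limit read from the data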;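 note: 0% = full 14-3-3 plus peptide FRET controls and 100% = background without 14-3-3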
Target sequence (P63103 whole entry, looked up): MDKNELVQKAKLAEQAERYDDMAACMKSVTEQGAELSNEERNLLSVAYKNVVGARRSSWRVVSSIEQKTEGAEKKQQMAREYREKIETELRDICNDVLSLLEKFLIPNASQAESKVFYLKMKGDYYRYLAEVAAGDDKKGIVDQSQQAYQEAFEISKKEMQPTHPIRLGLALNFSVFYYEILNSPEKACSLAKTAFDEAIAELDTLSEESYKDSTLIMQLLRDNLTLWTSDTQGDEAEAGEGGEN
* hit, by the source's call; nt = no result given; + = active, no number; [ ] = another dose, or the depositor's remark.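 Rule for the calls, unless noted: active = inhibition above about 30% (limit read from the data); inactive = the rest.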

SMILES	eIF4E 4G PPI	Mcl1 Noxa PPI	p47phox inh	Mcl1 Bid PPI	Mcl-1 Bim block	14-3-3 Bad PPI
COCCN1CCn2c(nc3cc(NC(=O)Cn4nc(C)c5ccccc5c4=O)ccc32)C1	-7	66*	7	-12	nt	26
Cc1noc(NS(=O)(=O)c2ccc(N3Cc4ccccc4C3=O)cc2)c1C	1	14	1	-29	-1	+[fluorescence artefact?]
COc1ccc(C2=NN(c3ccccc3)C(=O)/C2=C\c2ccc(O)c(OC)c2)cc1	2	52*	-21	-31	3	7
CC(C)CN(CCCNC(=O)CN1C(=O)COc2ccc(S(=O)(=O)N3CCCC3)cc21)CC(C)C	-1	11	3	-1	-1	5
COc1cc(C(=O)NNC(=O)C2CC=CCC2C(=O)O)cc(OC)c1OC (centres undefined)	30*[fluorescence artefact?]	5	-5	-27	-6	1
O=C(O)c1cnn2c(-c3ccc(F)cc3)ccnc12	-1	0	-5	0	0	-4
O=C(CCCN1C(=O)/C(=C\c2cccc(Br)c2)SC1=S)Nc1cccnc1	10	38	17	59*	-3	30
CC(=O)NC(=S)Nc1ccc(-c2nc3ccc(C)cc3s2)cc1	-27	6	-35	-37	0	-9
CC(Sc1nc2ccccc2s1)C(=O)c1c(N)n(C)c(=O)n(C)c1=O (centres undefined)	-3	17	11	-21	-3	-10
COC(C[C@H]1O[C@H]1C(=O)COCc1ccccc1)OC	4	12	-15	-26	nt	-2
COC(=O)c1cc(=O)n(Cc2ccc(OC)c(OC)c2)c(=Nc2ccc(F)cc2)s1	8	2	-5	-9	-1	-1
COc1ccc(-c2nc(-c3ccc(Br)o3)no2)cc1OC	0	21	13	56*	0	34
NS(=O)(=O)c1ccc(N=Nc2ccc(=O)[nH]c2O)cc1	37*	63*	4	-41	nt	73*
COc1ccc(/C=C2\SC(=O)NC2=S)cc1OC	0	64*	-15	-63	23	5
Cc1[nH]nc(SCC(=O)NCc2ccc(Cl)cc2)c1[N+](=O)[O-]	1	7	-20	-9	-2	-21
CCS(=O)(=O)c1ccc2oc(Nc3ccc(C(C)C)cc3)nc2c1	44*	-3	8	6	-11	33
CC(C)Cn1c(=O)[nH]c(=O)c2c(C(F)(F)F)cc(-c3ccccc3)nc21	-6	-1	2	-14	nt	4
C/C=C\C=C/C(=O)Nc1cccc(C2=NOC3(C2)C[C@@H](C(N)=O)N(C(=O)c2ccc(Cl)cc2)C3)c1 (some centres undefined)	4	38	-5	28	nt	3
COc1ccc(/C=C2\CCn3c2nc2cc(C(=O)O)ccc2c3=O)cc1OC	-6	39	7	7	nt	4
C=CCN1C(=O)CSC1=Nc1cccc(O)c1	30*	10	-16	-4	1	9
COc1cc(/C=C(\C#N)C(=O)Nc2cccnc2)ccc1OC(C)C	0	4	-6	-8	-4	1
O=C(NC1CCCc2ccccc21)C12CC3CC(CC(O)(C3)C1)C2 (centres undefined)	-2	2	-8	-26	1	-13
O=[N+]([O-])c1cccc(N/N=C/c2cccc3ccccc23)c1	-1	59*	-3	-13	-2	11
O=C(CN1C(=O)/C(=C2\SC(=S)N(C3CCS(=O)(=O)C3)C2=O)c2ccccc21)Nc1ccc(F)cc1 (centres undefined)	4	78*	26	78*	nt	49
O=C(O)C1Nc2c(C(=O)N3CCOCC3)cccc2C2C=CCC12 (centres undefined)	17	80*	-12	5	6	16
SMILES	eIF4E 4G PPI	Mcl1 Noxa PPI	p47phox inh	Mcl1 Bid PPI	Mcl-1 Bim block	14-3-3 Bad PPI
O=C(c1ccccc1C(F)(F)F)N1CCN(S(=O)(=O)c2ccccc2)CC1	3	-1	-2	-28	2	-19
COC(=O)c1ccccc1NC(=O)c1cc(-c2ccc(O)cc2)on1	0	68*	-14	12	0	19
Cc1cc(C)nc(/N=C(\N)N2CCc3ccccc32)n1	2	9	5	-31	49*	-9
COc1ccccc1NC(=O)CSc1nnnn1-c1ccc2c(c1)OCO2	0	0	9	99*	-2	4
CCCCCC(=O)NC(=S)Nc1cccc(-c2nc3ncccc3o2)c1	-3	1	-13	-67	nt	3
CC1(C)CC2=C(CO1)C(=S)NC(c1ccccc1)N2CC1CCCO1 (centres undefined)	95*	3	-3	-49	nt	1
O=C(NCc1ccncc1)/C(=C/c1cccc([N+](=O)[O-])c1)NC(=O)c1ccccc1	-2	-12	-3	-6	nt	-11
Cc1c(Cc2ccccc2)c(=O)oc2c(O)c(O)ccc12	-2	88*	28	-4	-2	8
Cc1cc(C)c(S(=O)(=O)N(C)CC(N)=O)c(C)c1	3	-8	63*	-20	0	-15
CCOC(=O)c1cnc(-n2nc(C)cc2C)nc1Nc1ccc(N(C)C)cc1	-3	72*	-1	-14	8	8
COc1cc(NC(=O)CN2C(=O)NC(c3ccccc3)(c3ccccc3)C2=O)c(C)cc1[N+](=O)[O-]	2	24	-22	6	-1	-7
CCOc1ccc(/C=N/NC(=O)CN2CCCCCCC2)cc1	1	15	-3	41	-4	22
COc1cc(SC)ccc1C(=O)N1CCN(c2ccccc2)CC1	1	82*	-2	-44	0	0
Cc1cc(=O)c2ccc(C(F)(F)F)cc2[nH]1	0	30	-7	83*	nt	57
CC#C[C@]1(O)CC[C@H]2[C@@H]3CCC4=CC(=O)CCC4=C3[C@@H](c3ccc(N(C)C)cc3)C[C@@]21C	4	67*	0	-24	0	4
Cc1ccc(C)c(NS(=O)(=O)c2c(C)ccc3nsnc23)c1	-2	4	-13	7	1	-7
Cc1ccc(CN2C(=O)N/C(=C\c3cccn3-c3cccc(C(=O)O)c3)C2=O)cc1	6	41	-22	-37	-1	16
COc1cccc(CNC(=O)CSCc2cnn(-c3ccccc3)c2-n2cccc2)c1OC	2	0	-3	72*	-1	20
O=[N+]([O-])c1ccc(-c2cc(-c3ccc(Cl)cc3)n[nH]2)cc1	-25	81*	-63	44	3	65
COc1ccc(O)c(/C=N/n2c(-c3ccco3)csc2=Nc2cccnc2)c1	0	25	-16	-22	6	-2
FC(F)(F)c1ccnc(NCc2ccco2)n1	4	7	-15	-34	nt	0
COc1ccc2nc(/C(C#N)=C\c3ccc(Oc4ccc([N+](=O)[O-])cn4)cc3)[nH]c2c1	5	72*	-44	58*	2	33
CN=c1scc(-c2ccco2)n1/N=C/c1ccc(O)c(O)c1	-1	73*	-20	-40	-1	-27
CN(C)S(=O)(=O)c1ccc(NC(=O)/C=C/c2ccccc2Cl)cc1	1	3	-36	-27	-1	-1

Compound activity: PubChem BioAssay, several laboratories
